Assay [1] has as its target Nuclear receptor coactivator 1 (Homo sapiens) (UniProt Q15788). Kind of assay: SRC1 coactivator transcriptional activity inhibitors, confirmation, cell-based, luminescence, quadruplicate (AID 588820).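 Note: 0% = DMSO wells and 100% = gossypol 36 µM treated wells.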 As to conditions: HEK293 GAL4-SRC1 luciferase reporter, at 3.6 µM, stronger effect = higher value. In general terms: In a reporter assay the amount or activity of a reporter protein is the signal.

Assay [2] can be described thus: VP16 transactivation inhibitors, counter-screen for SRC1 inhibitor project, cell-based, luminescence, high throughput (AID 588824; in the data active = inhibition above about 25%). As to conditions: cell-based VP16 transactivation luciferase luminescence; at 3.6 µM; stronger effect = higher value. On the technique in general: A counterscreen serves to expose hits that act by an unwanted route or on another target.

Values without a mark were called inactive. Active and inactive are the calls of the source.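 Rule for the calls, unless noted: active = mean inhibition above 46.68%, the untreated control wells mean plus 3 SD; inactive = the rest.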

Chain of Nuclear receptor coactivator 1 (Homo sapiens) (Q15788 whole entry, looked up, the tested form may be a part): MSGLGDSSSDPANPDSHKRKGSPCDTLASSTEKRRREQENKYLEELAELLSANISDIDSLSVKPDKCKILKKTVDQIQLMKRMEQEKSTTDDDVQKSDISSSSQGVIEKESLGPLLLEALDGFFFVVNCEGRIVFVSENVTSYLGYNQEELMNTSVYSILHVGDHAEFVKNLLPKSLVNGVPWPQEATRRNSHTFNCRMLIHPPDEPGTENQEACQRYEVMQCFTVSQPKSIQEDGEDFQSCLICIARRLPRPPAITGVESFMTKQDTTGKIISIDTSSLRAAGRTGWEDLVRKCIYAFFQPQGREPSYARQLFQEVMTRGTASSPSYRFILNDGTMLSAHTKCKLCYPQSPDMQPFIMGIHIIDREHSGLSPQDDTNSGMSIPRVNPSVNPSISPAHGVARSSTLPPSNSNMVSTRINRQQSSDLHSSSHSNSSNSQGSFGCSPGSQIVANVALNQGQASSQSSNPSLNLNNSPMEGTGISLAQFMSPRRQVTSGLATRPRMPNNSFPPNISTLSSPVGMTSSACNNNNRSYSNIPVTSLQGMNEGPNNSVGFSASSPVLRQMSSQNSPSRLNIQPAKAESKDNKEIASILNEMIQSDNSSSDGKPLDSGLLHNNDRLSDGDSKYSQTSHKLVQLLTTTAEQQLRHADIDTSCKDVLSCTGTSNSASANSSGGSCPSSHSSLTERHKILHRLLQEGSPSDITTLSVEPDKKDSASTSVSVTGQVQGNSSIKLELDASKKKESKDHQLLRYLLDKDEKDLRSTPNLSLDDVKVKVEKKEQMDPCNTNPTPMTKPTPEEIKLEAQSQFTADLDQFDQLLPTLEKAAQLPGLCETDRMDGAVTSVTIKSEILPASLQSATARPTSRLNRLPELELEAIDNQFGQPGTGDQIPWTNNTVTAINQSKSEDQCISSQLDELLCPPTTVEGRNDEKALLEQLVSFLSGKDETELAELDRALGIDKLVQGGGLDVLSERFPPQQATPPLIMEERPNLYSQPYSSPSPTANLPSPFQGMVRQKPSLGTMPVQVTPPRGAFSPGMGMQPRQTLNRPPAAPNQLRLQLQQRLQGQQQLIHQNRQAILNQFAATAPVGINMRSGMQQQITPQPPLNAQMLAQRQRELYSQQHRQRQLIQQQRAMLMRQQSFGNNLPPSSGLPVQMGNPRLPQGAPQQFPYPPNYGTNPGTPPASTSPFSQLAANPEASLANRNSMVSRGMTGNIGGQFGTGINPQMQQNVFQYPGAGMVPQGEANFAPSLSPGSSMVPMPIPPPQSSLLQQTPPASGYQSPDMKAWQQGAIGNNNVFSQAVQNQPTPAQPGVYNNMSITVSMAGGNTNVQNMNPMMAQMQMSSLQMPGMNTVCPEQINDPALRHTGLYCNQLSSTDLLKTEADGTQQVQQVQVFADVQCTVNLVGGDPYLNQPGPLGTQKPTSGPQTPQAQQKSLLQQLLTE

`Cc1c(C(=O)N2CCN(Cc3ccc4c(c3)OCO4)CC2)sc2ncnc(N3CCN(c4ccccc4F)CC3)c12`: the inhibition (commonly the change of the read-out against control, counted positive when it falls) was -22.2% in assay [1] and 18.3% in assay [2].

On to `CN(C)CCNC(=O)c1cccc2nc3c(ccc4ccccc43)nc12`, for which the inhibition in assay [1] is 30.5%; in assay [2] it was 40.4% (active).

As to `COC(=O)N(NC(=O)C(O)(CCC(C)C)CCC(C)C)c1ccccc1`, the inhibition was 16.2% in assay [1] and 11.5% in assay [2].

On to `O=C1N=C(N2CCCC2)S/C1=C\C=C\c1ccccc1`, for which the figures for the inhibition in assay [1] and in assay [2] were -93.8% and -50.3%, respectively.

For `O=C(CCCn1c(=S)[nH]c2ccsc2c1=O)Nc1ccc2c(c1)OCCO2`, the inhibition in assay [1] was -1.89%; in assay [2], -10.8%.

On to `c1ccc(-c2csc3ncnc(NCCN4CCOCC4)c23)cc1`, for which the inhibition in assay [1] was 27.7%; in assay [2] it was 22.6%.

Take `Cc1ccc(CNc2nc(-c3cccs3)nc3ccccc23)cc1`: the inhibition in assay [1] was -2.3%; in assay [2] it was 14.8%.

Turning to `CN1CCc2c(OCc3ccc(F)cc3)cccc2C1=O`, the inhibition was -8.74% in assay [1] and -7.17% in assay [2].

Take `Cc1cc(-c2ccc(F)cc2)n2ncc(-c3ccccc3)c2n1`: the inhibition was -87.3% in assay [1] and -34.6% in assay [2].

Take `CC(=O)Nc1ccc(NC(=O)C(C)OC(=O)CCSc2ccccc2Cl)cc1` (stereo not drawn): the values for the inhibition in assay [1] and in assay [2] were -6.34% and 4.67%, respectively.

Consider `Cc1nc(N)c(C#N)c(-c2cccnc2)c1C`, for which the inhibition in assay [1] is 46.4%; in assay [2], 26.5% (active).

In the case of `O=C(Nc1ccccc1)c1ccc(S(=O)(=O)NCc2cccnc2)cc1`, the inhibition was -8.68% in assay [1] and 0.28% in assay [2].

In the case of `O=C(NCc1ccco1)c1cccc(NC(=O)c2ccco2)c1`, the inhibition is 28.5% in assay [1] and 50% (active) in assay [2].

Regarding `CC1CC(C)CN(c2ncc3c(n2)CC(c2ccc(Cl)cc2)CC3=O)C1` (stereo not drawn), the figures for the inhibition in assay [1] and in assay [2] were -7.75% and 3.59%, respectively.

Turning to `CCc1noc(C)c1C(=O)Nc1ccccc1N1CCOCC1`, the inhibition in assay [1] is -11%; in assay [2], 1.51%.

In the case of `CCOc1ccc(-c2cc(C(=O)Nc3ccc(C)c(NS(C)(=O)=O)c3)[nH]n2)c(C)c1`, the inhibition is -14% in assay [1] and 5.47% in assay [2].

For `CN1CCN(c2ccccc2/C=C2/C(=O)Nc3ccccc32)CC1`, the results for the inhibition in assay [1] and in assay [2] were -7.17% and 10.8%, respectively.

Regarding `COc1cc(/C=N/NC(=O)NC23CC4CC(CC(C4)C2)C3)ccc1OCC(N)=O`, the values for the inhibition in assay [1] and in assay [2] were -24.7% and -17.2%, respectively.

Consider `O=S(=O)(NCC1CN(S(=O)(=O)c2c(F)cccc2F)C1)c1ccc2c(c1)OCCO2`, for which the inhibition is 2.79% in assay [1] and 17.9% in assay [2].

With `CCOC(=O)c1ccc(NC(=O)c2ccc(CN3CCc4ccccc4C3)cc2)cc1`, the inhibition was -48.8% in assay [1] and 30.4% (active) in assay [2].

With `COC(=O)c1cc(=O)n(Cc2ccco2)c(=Nc2ccc(F)c(Cl)c2)s1`, the values for the inhibition in assay [1] and in assay [2] were -12.1% and 18.7%, respectively.

Take `CCOC(=O)C1=C(COC(=O)/C=C/c2ccc(OC)c(OC)c2)NC(=O)NC1C` (stereo not drawn): the inhibition in assay [1] is -16.4%; in assay [2], -2.04%.

As for `S=C1SCN(Cc2ccccn2)CN1Cc1ccco1`, the inhibition in assay [1] was -2.15%; in assay [2] it was -1.66%.

For the compound `C[n+]1c2n(c3ccccc31)N=C(c1ccc(Cl)cc1)CS2`, the results for the inhibition in assay [1] and in assay [2] were -20.3% and 19.1%, respectively.

As for `O=C(Nc1ccc(OCC(F)(F)C(F)F)c(C(F)(F)F)c1)c1ccccc1O`, the inhibition is -35.3% in assay [1] and 6.93% in assay [2].

Consider `Cc1cc(C)nc(-n2ncc(C#N)c2N)n1`, for which the inhibition in assay [1] is -18.5%; in assay [2] it was 5.06%.

Consider `O=C(NCc1ccncc1)C1CCCN(S(=O)(=O)c2ccc(Br)cc2)C1` (stereo not drawn), for which the inhibition in assay [1] is -1.35%; in assay [2] it was 14.6%.

As for `CCOc1ccc(NC(=S)N2CCC(NC(=O)c3ccco3)CC2)cc1`, the inhibition in assay [1] is -7.01%; in assay [2], -4.78%.

Regarding `Nc1nc(N)c2c(ccc3nccc32)[nH]1`, the inhibition in assay [1] is -7.68%; in assay [2] it was 24.9%.

As to `O=c1[nH]cnc2sc3c(c12)CCCCC3`, the inhibition in assay [1] is -0.67%; in assay [2], -2.41%.

With `Cc1nn(-c2ccccc2)c(C)c1NC(=O)COC(=O)C1CC(=O)N(CCc2ccccc2)C1` (stereo not drawn), the values for the inhibition in assay [1] and in assay [2] were -14.4% and 2.89%, respectively.

With `COC(=O)c1cccc(NC(=O)CN2C(=O)c3ccccc3C2=O)c1`, the inhibition in assay [1] was -23.7%; in assay [2], -3.69%.

`COCCn1c(C)cc(C(=O)CSc2nc3ccccc3s2)c1C`: the inhibition in assay [1] was -45.7%; in assay [2], 6.14%.

For `CCN(CC(=O)Nc1ccccc1C(F)(F)F)C(=O)c1ccc2[nH]c3c(c2c1)CC(C)CC3` (stereo not drawn), the inhibition is -11.7% in assay [1] and -8.04% in assay [2].

The record behind these values is PubChem BioAssay.
